Test results taken from PubChem BioAssay AID652181 (The Scripps Research Institute Molecular Screening Center, 2013).

Tested on: Hsp90 CT
Experiment: HSP90 domain binders, late-stage follow-up, orthogonal assay for selective HSP90 inhibitor project, biophysical, surface plasmon resonance (AID 652181)
Conditions: Surface plasmon resonance binding to HSP90 domains, at 200 µM, stronger effect = higher value

SMILES | binding
CCOC(=O)C1=C(c2ccc(OC)cc2)C(=O)c2ccccc2C1=O | 11.2
CCc1ccc(OCc2ccc(C(=O)OC)o2)cc1 | 6.78
COC(=O)c1ccccc1OCCCOc1ccc(C)cc1OC | 10.2
Cc1cc(NO)nc(-c2ccc(Br)cc2)n1 | 0.77
COc1cc(/C=N/Nc2ccc(Cl)c(C(=O)O)c2)ccc1OC(=O)c1ccc(F)cc1 | -4.19
COc1ccccc1NC(=O)c1coc(=O)c(Br)c1 | 11.7
CCOC(=O)c1csc(NC(=O)c2cc3ccccc3o2)n1 | 6.43
CC(=O)Nc1ccccc1OCC(=O)c1cc(C)n(Cc2cccs2)c1C | 10.6
Cc1c(-c2nc(-c3ccc(C(F)(F)F)cc3)no2)n(C)oc1=O | 7.47
Cc1c(-c2nc(-c3ccc(C(C)(C)C)cc3)no2)n(C)oc1=O | 4.46
